Measured values as given in PubChem BioAssay (NCI).
“And” between values parts separate entries of the source, which are not always exact repeats. Equal values may be shown once. Compounds without any hit were thinned out: in the full panel of roughly 83,000, 20% have a hit.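 For each line, cells grew in 96-well plates with the test compound present at a single concentration for 48 hours.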 The source made the active and inactive calls. Rule for the calls: active = growth percent below 10; inactive = the rest.

Tests used:
Experiment in all cases: NCI-60 one-dose screen, 48 h (100 = growth as untreated, 0 = no growth, -100 = all killed)
Details in all cases: 10 µM unless noted
[1] = tested on: SR leukemia
[2] = tested on: RPMI-8226 leukemia
[3] = tested on: OVCAR-8 ovarian
[4] = tested on: OVCAR-5 ovarian
[5] = tested on: OVCAR-4 ovarian
[6] = tested on: SK-OV-3 ovarian
[7] = tested on: IGROV1 ovarian
[8] = tested on: OVCAR-3 ovarian
[9] = tested on: HS 578T breast
[10] = tested on: NCI/ADR-RES ovarian
[11] = tested on: T-47D breast
[12] = tested on: BT-549 breast
[13] = tested on: MDA-MB-435 melanoma
[14] = tested on: SW-620 colon
[15] = tested on: MCF7 breast
[16] = tested on: HCT-116 colon
[17] = tested on: HCC-2998 colon
[18] = tested on: KM12 colon

Measured: growth

Cc1nc2sc(C(=O)Nc3cccc(Cl)c3C)c(N)c2cc1C(O)c1ccccc1 (stereo not given)
inactive: [3] 11.8% | [4] 37.5% | [5] 55.6% | [6] 32.9% | [7] 21.8% | [9] 23.4% | [11] 44.5% | [12] 40.9% | [14] 24.1% | [15] 16.2% | [17] 13.4% | [18] 10.5%
active: [1] 7.23% | [2] 8.08% | [8] 4.1% | [10] 3.99% | [13] 4.87% | [16] 8.63%

CN1CCCc2cc(/C=C3\SC(=S)N(C(Cc4ccc(O)cc4)C(=O)O)C3=O)ccc21 (stereo not given)
inactive: [1] 105% | [2] 95.8% | [3] 99.2% | [4] 101% | [5] 98.2% | [6] 107% | [7] 102% | [8] 95.5% | [9] 102% | [10] 100% | [11] 87.1% | [12] 106% | [13] 103% | [14] 102% | [15] 94.5% | [16] 106% | [17] 93.6% | [18] 105%

O=C(NCc1ccc(Cn2c(=O)sn(-c3ccc(Cl)cc3)c2=O)cc1)OCc1ccc2c(Cl)cc(Cl)c(O)c2n1
inactive: [1] 51.9% | [2] 46.8% | [3] 38.1% | [4] 74.9% | [5] 67.3% | [6] 76% | [7] 49.2% | [8] 63.7% | [9] 69.7% | [11] 60.2% | [12] 60.6% | [13] 54.7% | [14] 49.3% | [15] 50.3% | [16] 29.3% | [17] 67.9% | [18] 23.5%
active: [10] 6.82%

COc1ccc(-c2nc(Cl)c3c(C)nn(-c4ccc(F)cc4)c3n2)cc1
inactive: [1] 103% | [2] 102% | [3] 99.2% | [4] 110% | [5] 107% | [6] 102% | [7] 109% | [8] 106% | [9] 103% | [10] 112% | [11] 102% | [12] 123% | [13] 112% | [14] 103% | [15] 105% | [16] 96.5% | [17] 103% | [18] 104%

O=C(/C=C/c1ccccc1)c1cccs1
inactive: [1] 94.9% and 24.1% | [3] 97.5% and 94% | [4] 93.2% and 108% | [5] 97.7% and 87.3% | [6] 104% and 112% | [7] 104% and 116% | [8] 97% and 117% | [9] 100% | [10] 99.5% and 100% | [11] 97.3% and 104% | [12] 104% and 107% | [13] 88.9% and 85.1% | [14] 84.6% and 98.3% | [15] 29.1% and 21.7% | [16] 74% and 57.3% | [17] 97.3% and 130% | [18] 69.6% and 70%
49.3% (inactive) and 6.44% (active): [2]

COc1ccc2c(c1)c(C(=O)c1nc(-c3cn(C)c4ccccc34)no1)cn2C
inactive: [1] 44.7% | [2] 93.6% | [3] 97.9% | [4] 107% | [5] 95.8% | [6] 84.5% | [7] 86.5% | [8] 109% | [9] 88.2% | [10] 94.3% | [11] 77.5% | [12] 98% | [13] 76.7% | [14] 87% | [15] 24% | [16] 99.5% | [17] 95.3% | [18] 81%

C[N+]1=C(/C=C\C=C\c2ccccc2)C(C)(C)c2ccccc21
inactive: [3] 12.2% | [4] 45.1% | [5] 39.9% | [6] 92.8% | [7] 19.9% | [9] 25% | [10] 75.3% | [12] 22.5% | [14] 19.8% | [16] 14.3% | [17] 47.9% | [18] 22.2%
active: [1] -14.3% | [2] -25.5% | [8] -4.63% | [11] -1.09% | [13] 9.04% | [15] 7.58%

Cc1[nH]c(C(=O)Nc2nc3ccc(NC(=O)CCN)cc3s2)c(Cl)c1Cl
inactive: [2] 78.4% | [3] 56.1% | [4] 92.5% | [5] 44.8% | [6] 107% | [7] 68.4% | [8] 77.3% | [9] 90.8% | [10] 58.4% | [11] 54.8% | [12] 88.9% | [13] 91.3% | [14] 43.7% | [15] 52.3% | [16] 59.9% | [17] 96.4% | [18] 90.3%
active: [1] 6.56%

O=C(Nc1cc(C(F)(F)F)cc(C(F)(F)F)c1)c1cc(Cl)ccc1O
active: [1] -8.27% | [2] -31.5% and -35.6% | [3] -37.8% and 3.24% | [6] -56.9% and 1.67% | [7] 4.82% and 9.9% | [9] -8.03% | [10] -1.25% and 2.06% | [11] -14% and -1.66% | [12] -31.5% | [13] -21.2% and -8.57% | [14] 2% and 5.7% | [15] 3.02% and 1.11% | [16] -20.2% and -28.9% | [17] -25.4% and 4.04% | [18] -24.3% and -33%
19.3% (inactive) and 2.52% (active): [8]
inactive: [4] 27.2% and 23.1% | [5] 24.8% and 20.3%

O=C(/C=C/c1cccs1)Nc1ncc(Cc2ccc(Cl)c(Cl)c2)s1
inactive: [1] 32.7% | [2] 78.1% | [3] 72.7% | [4] 74.1% | [5] 66.6% | [6] 68.8% | [7] 64.1% | [8] 40.4% | [9] 62.4% | [10] 60.3% | [11] 49% | [12] 80.9% | [14] 37.5% | [15] 26.8% | [16] 45.2% | [17] 53.8% | [18] 22%
active: [13] -23.2%

Clc1ccc(Nc2nc(Nc3ccc(Cl)cc3)nc(Nc3ccc(-c4cc(-c5cccc(Cl)c5)on4)cc3)n2)cc1
active: [1] -9.82%
inactive: [2] 87% | [3] 85.5% | [4] 71.4% | [5] 101% | [6] 103% | [7] 104% | [8] 90.1% | [9] 105% | [10] 84.1% | [11] 83.3% | [12] 98.6% | [13] 104% | [14] 96.6% | [15] 86.6% | [16] 99.6% | [17] 121% | [18] 104%

O=C1c2cc3c(cc2-c2c1c1ccc(Cl)cc1c(=O)n2CCCn1ccnc1)OCO3
active: [1] -19.4% | [2] -23.6% | [4] 3.22% | [6] 8.75% | [8] -5.45% | [10] -26.4% | [11] -0.548% | [12] -20.3% | [13] -58.8% | [14] 1.05% | [15] -9.33% | [16] -23% | [18] 1.36%
inactive: [3] 11.4% | [5] 13.7% | [7] 28.3% | [9] 46.3% | [17] 15%

Cn1cc(-c2csc(-c3cn(CCOC(N)=O)c4ccccc34)n2)c2cccnc21
inactive: [1] 20.3% | [2] 74.1% | [3] 89.4% | [4] 104% | [5] 102% | [6] 95.2% | [7] 77.7% | [8] 94.9% | [9] 92.6% | [10] 82.9% | [11] 45.8% | [12] 79.5% | [14] 67.9% | [15] 58.2% | [16] 86.5% | [17] 90.4% | [18] 67%
active: [13] 8.15%

CC(=O)Nc1c(I)c(NC(C)=O)c(I)c(C(=O)O)c1I
inactive: [1] 86.7% and 80.5% | [2] 106% and 112% | [3] 101% and 96.3% | [4] 102% and 108% | [5] 90.4% | [6] 105% and 110% | [7] 108% | [8] 111% and 116% | [9] 105% and 171% | [10] 106% and 109% | [11] 96.6% and 102% | [12] 101% and 97.9% | [13] 101% and 102% | [14] 102% and 117% | [15] 98.6% and 96.9% | [16] 110% and 93% | [17] 106% | [18] 104% and 123%

CC1=CC=C(NC(=O)/C=C/c2ccccc2)CC1Nc1nccc(-c2cccnc2)n1 (stereo not given)
active: [13] -48.5%
inactive: [1] 15.3% | [2] 17.2% | [3] 61% | [4] 96.8% | [5] 70% | [6] 57.6% | [7] 54.7% | [8] 19.9% | [9] 44.5% | [10] 47.6% | [11] 48.1% | [12] 74.5% | [14] 27% | [15] 18% | [16] 14.5% | [17] 70.5% | [18] 26.4%
